# Reference: PubChem BioAssay AID521 (Sanford-Burnham Center for Chemical Genomics, 2006)
# “And” between values parts separate entries of the source, which are not always exact repeats. Identical values can stand only once. In all, about 110,000 compounds went through this assay and about 730 (0.66%) were called active. The sample holds actives, similar compounds and a random draw of the others, so the mix is not that of the screen. Cut-off read from the data, not from the text of the source: active = inhibition above about 50%; inconclusive = no clear call, values can overlap the other calls; inactive = below that. Some compounds were tested as several samples or in several runs, with calls that do not always agree.
# Target: Tyrosine-protein phosphatase non-receptor type 7 (Homo sapiens) (UniProt P35236)
# Experiment: inhibitors of human HePTP phosphatase, primary screen, biochemical, absorbance, leukemia target (AID 521);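 note: plate controls were vehicle for no effect and reference inhibitor for full effect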
# Conditions: recombinant HePTP phosphatase activity, OD absorbance; at 20 µM; stronger effect = higher value
# Tyrosine-protein phosphatase non-receptor type 7 (Homo sapiens), sequence (P35236 whole entry, looked up): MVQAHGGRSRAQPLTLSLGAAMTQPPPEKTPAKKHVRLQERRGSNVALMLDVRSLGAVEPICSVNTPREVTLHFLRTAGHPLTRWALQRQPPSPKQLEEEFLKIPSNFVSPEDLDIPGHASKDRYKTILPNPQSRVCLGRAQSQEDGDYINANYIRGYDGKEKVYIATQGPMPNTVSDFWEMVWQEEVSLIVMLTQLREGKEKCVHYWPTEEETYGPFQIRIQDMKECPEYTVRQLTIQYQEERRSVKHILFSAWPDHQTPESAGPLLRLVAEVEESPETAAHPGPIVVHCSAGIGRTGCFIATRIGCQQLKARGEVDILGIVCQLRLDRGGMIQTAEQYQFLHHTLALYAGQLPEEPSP
row,SMILES,inhibition
1,Cc1ccc(N(Cc2ccc(C(=O)N3CCCCC3)cc2)S(C)(=O)=O)cc1C,13.9% (inactive)
2,OCCNCC(O)Cn1c2ccc(I)cc2c2cc(I)ccc21 (stereo unspecified),-15.3% (inactive)
3,O=C1NC(=S)N/C1=C/c1ccc(-c2cccc(Br)c2)o1,3.7% (inactive)
4,Cc1[nH]n(-c2ccccc2)c(=O)c1C(=O)C(F)(F)F,3.1% (inactive)
5,Nc1nc2nonc2nc1Nc1ccccc1,0.4% (inactive)
6,Cc1ccc(-c2cc(C(=O)N3CCCCCC3)c3ccccc3n2)o1,78.1% (active)
7,COc1ccc(NC(=O)c2cccc(N3C(=O)c4ccc(C(=O)Nc5ccc(OC)cc5)cc4C3=O)c2)cc1,-8.7% (inactive)
8,CCOc1ccc(NC(=O)Nc2cc(C)on2)cc1,-4.8% (inactive)
9,CC(C)(C)c1ccc(OCC(=O)Nc2cccc(NC(=O)c3ccccc3)c2)cc1,-1.7% (inactive)
10,Cc1ccc(C(=O)N/C(=C\c2sccc2C)C(=O)NCC(C)C)cc1,8.2% (inactive)
11,CC(C)c1ccc(C=NCCCO)cc1,-12.6% (inactive)
12,O=C(O)C(Sc1nc2ccccc2s1)c1ccccc1 (stereo unspecified),-17.3% (inactive)
13,O=c1oc2c3c4c(cc2cc1CCO)CCCN4CCC3,11.1% (inactive)
14,COC(=O)c1sc(NC(=O)C2CCCCC2)c(C#N)c1C,103% (active)
15,COc1ccccc1NCN1C(=O)S/C(=C/c2ccccc2F)C1=O,-9.9% (inactive)
16,CCOC(=O)COc1ccc(/C=C2/NC(=S)NC2=O)cc1OC,4.1% (inactive)
17,CCc1c(C)sc(NC(=O)C2CCCCC2)c1C(=O)OC(C)C,6.5% (inactive)
18,CCOC(=O)C1=C(C)N=c2s/c(=C\c3ccc4c(c3)OCO4)c(=O)n2C1c1ccc(OC)c(Br)c1 (stereo unspecified),3.8% (inactive)
19,CCOc1ccc(C(=O)Nc2ccc(O)c(-c3nc4ccccc4o3)c2)cc1[N+](=O)[O-],7.1% (inactive)
20,COC(=O)c1ccccc1NC(=O)c1cncc(Br)c1,5.5% (inactive) and 4.4% (inactive)
21,Cc1ccc(N2C(=O)NC(=O)/C(=C\c3cccc(C)c3)C2=O)cc1,4.7% (inactive)

row,SMILES,inhibition
1,Cc1cc2oc(=O)cc(C)c2cc1NC(=O)c1ccccc1,-31.1% (inactive)
2,Cc1ccc(NC(=O)c2cnn(-c3ccccc3)c2NC(=O)c2ccccc2Cl)cc1C,103% (active)
3,Cc1ccc(-c2cc(C(=O)N3CC(C)CC(C)C3)c3ccccc3n2)cc1C (stereo unspecified),-17% (inactive)
4,COc1ccc(OC)c(N(CC(=O)Nc2cccc(Cl)c2)S(=O)(=O)c2ccc(OC)c(OC)c2)c1,-8.4% (inactive)
5,O=C(Nc1cccc(O)c1)c1cc2nc(-c3ccc(F)cc3)cc(C(F)(F)F)n2n1,4.4% (inactive)
6,COc1cc(OC)cc(C(=O)N/N=C(\C)CC(=O)Nc2ccccc2-c2ccccc2)c1,-23.1% (inactive)
7,CN(C)c1ccc(C2/C(=C(\O)c3ccccc3)C(=O)C(=O)N2CCCC(=O)O)cc1 (stereo unspecified),3.2% (inactive)
8,O=C(COc1ccc2ccccc2c1Br)c1ccc(Br)cc1,3% (inactive)
9,Cc1ccc(N2NC(=O)/C(=C/c3ccc(O)c(O)c3)C2=O)cc1C,-5.6% (inactive)
10,COc1ccc(CC(=O)Nc2ccc(-c3ccc(NC(=O)Cc4ccc(OC)cc4)c(OC)c3)cc2OC)cc1,-17.3% (inactive)
11,CCOc1ccc(C(=O)Nc2ccc(I)cc2Cl)cc1[N+](=O)[O-],3.7% (inactive)
12,COc1ccc(C(=O)ON=C2c3ccccc3-c3ccccc32)cc1OC,62.3% (active)
13,Cn1cnnc1Sc1nc2c(c(=O)n(C)c(=O)n2C)n1Cc1ccc(F)cc1,-3.2% (inactive)
14,CCOc1ccccc1C(=O)NCc1ccco1,103% (active) and 14.1% (inactive)
15,COC(=O)CCN(C(=O)c1ccc(F)cc1)c1ccccn1,-21.6% (inactive)
16,Cc1cc(NCCN2CCCCCC2)n2c(nc3ccccc32)c1C#N,-9.3% (inactive)
17,O=C(N=Nc1c(O)[nH]c2ccc(F)cc12)c1ccccc1O,-14.6% (inactive)
18,Cc1c(C#N)c2nc3ccccc3n2c(=O)/c1=C\c1c(O)n(-c2ccc(Br)cc2)[nH]c1=O,103% (active)
19,COc1cc(C(C)=O)ccc1OC(=O)CN1C(=O)c2ccccc2C1=O,-2.9% (inactive)
20,O=C(Nc1ccc(I)cc1)c1ccc2nccnc2c1,8.3% (inactive)
21,O=C(NC(=O)C(Cl)(Cl)Cl)Nc1ccc(Cl)c(Cl)c1,3.7% (inactive)

row,SMILES,inhibition
1,COc1cc(/C=C2\C(=O)NC(=S)N(c3cccc(Br)c3)C2=O)c([N+](=O)[O-])cc1OC,102% (active)
2,COC(=O)c1cc(S(=O)(=O)N2CCOCC2)ccc1Cl,-0.5% (inactive)
3,COC(=O)c1sc(NC(=O)C(Sc2ccccc2)c2ccccc2)c(C#N)c1C (stereo unspecified),10.9% (inactive)
4,O=C(NC(NC(=S)Nc1ccc(I)cc1)C(Cl)(Cl)Cl)c1cccc([N+](=O)[O-])c1 (stereo unspecified),-2.4% (inactive)
5,CCOc1cc(C(=O)Nc2cccc(F)c2)cc(OCC)c1OCC,104% (active)
6,CN1CCN(CCCCOc2cccc3ccccc23)CC1,3.9% (inactive)
7,Cc1ccc(S(=O)(=O)N(CC(O)CN(C)C)c2cccc3ccccc23)cc1 (stereo unspecified),104% (active)
8,COc1cc(/C=C2/SC(=S)N(C)C2=O)cc([N+](=O)[O-])c1O,6.6% (inactive)
9,CCCCOc1c([N+](=O)[O-])cc([N+](=O)[O-])c2nsnc12,10.8% (inactive)
10,CCc1ccc(N2C(=O)NC(=O)/C(=C\c3cc(Cl)c(O)c(Cl)c3)C2=O)cc1,2.7% (inactive)
11,O=C(O)CCCN1C(=O)/C(=C/c2ccccc2)SC1=S,8.8% (inactive)
12,Cc1ccc(-c2ccc(/C=C3\Sc4ccccc4C3=O)o2)c([N+](=O)[O-])c1,-1.6% (inactive)
13,Cc1cc(C)c2nc3s/c(=C\c4ccc(N(C)C)cc4)c(=O)n3c2c1,8.6% (inactive)
14,Cc1ccccc1NC(=O)c1cnn(-c2ccccc2)c1NC(=O)c1ccco1,7.2% (inactive)
15,COc1cc(/C=C2\SC(=S)NC2=O)cc(Br)c1OCc1c(C)no[n+]1[O-],-10.3% (inactive)
16,Cc1[nH]n(-c2ccccc2)c(=O)c1/C=N/N(C)C,-5.9% (inactive)
17,C/C(=C\C(=O)c1ccc(Br)cc1)Nc1ccccc1O,-2% (inactive)
18,O=C(Nc1cccc(Br)c1)C(=O)NC1CCCC1,-7.9% (inactive)
19,O=C1Nc2ccccc2/C1=N\N=C\c1c(F)cccc1Cl,14% (inactive)
